Bioassay records: PubChem, National Center for Advancing Translational Sciences (NCATS)
Sampled rows, rich in hits. Any-hit rate of the full collection: about 3.8%.
PLK1 PBD inh: PLK1 (human) polo-box domain binding inhibition | Plk1 PBD binding of FITC phosphopeptide, fluorescence polarization | Potency, µM, without a hit: max response, negative = inhibition, most hits filed as inhibitors | 2.8% of 360,000 active | AID 720504; further: potency means the concentration at half of the fitted maximal effect; series mostly up to about 57 µM; on the % scale 0 is the no-effect control and ±100 the full control effect; nearly all actives have a fitted effect of over 65% in size
VDR inhibitor: inhibitors of human vitamin D receptor. P11473. VDR-SRC2-3 peptide fluorescence polarization, 2 h. Potency, µM, inactives show max response, negative = inhibition, most hits filed as inhibitors. 0.93% of 400,000 active. AID 504847; further: potency means the concentration at half of the fitted maximal effect; on the % scale 0 is the no-effect control and ±100 the full control effect
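FP read-out; VDR + SRC2-3 coactivator peptide; 23 nl compound by pintool; 2 h RT incubation; reagents held at 4 deg C, protected from light.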
hERG WT inh: inhibitors of human wildtype KCNH2 potassium channel. 0.37% of 340,000 active. activity change, % at 1.84 µM. U2OS, BacMam KCNH2, thallium flux FluxOr; stronger effect = lower value. AID 720551. Q12809;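 active means maximum activity change below -70%; inconclusive means maximum activity change between -70% and -50%; inactive means maximum activity change above -50%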; further: on the % scale 0 is the no-effect control and ±100 the full control effect
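U2OS cells were transduced with wild-type KCNH2 virus (2.03 x 10^8 / mL) for 4 h at room temperature, then cultured overnight at 37 C. Thallium flux was read with FluxOr dye. Rate constants were normalized to DMSO controls.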
CBFb RUNX1 block: CBF-beta/RUNX1 interaction disruption; Q01196+Q13951; AlphaScreen CBFb-His/RUNX1-biotin binding, biochemical; Potency, µM (highest dose often 59.8 µM), inactives show top-dose activity, negative = inhibition, most hits filed as inhibitors; 230,000 tested, under 10 active; further: % of control where 0% means no effect
Target sequence (Q01196 whole entry, looked up): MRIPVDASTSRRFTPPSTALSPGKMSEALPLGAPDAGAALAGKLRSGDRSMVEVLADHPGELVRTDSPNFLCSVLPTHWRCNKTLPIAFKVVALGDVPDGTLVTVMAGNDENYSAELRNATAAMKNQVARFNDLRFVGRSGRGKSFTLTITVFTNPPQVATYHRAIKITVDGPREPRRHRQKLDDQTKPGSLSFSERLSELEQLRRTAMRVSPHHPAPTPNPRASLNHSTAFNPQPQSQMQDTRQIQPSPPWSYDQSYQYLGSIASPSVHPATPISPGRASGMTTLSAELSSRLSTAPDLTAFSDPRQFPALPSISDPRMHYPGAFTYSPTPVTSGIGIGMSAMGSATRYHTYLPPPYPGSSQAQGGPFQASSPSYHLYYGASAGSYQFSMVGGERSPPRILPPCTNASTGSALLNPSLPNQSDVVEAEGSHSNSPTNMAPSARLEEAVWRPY
Target sequence (Q13951 whole entry, looked up): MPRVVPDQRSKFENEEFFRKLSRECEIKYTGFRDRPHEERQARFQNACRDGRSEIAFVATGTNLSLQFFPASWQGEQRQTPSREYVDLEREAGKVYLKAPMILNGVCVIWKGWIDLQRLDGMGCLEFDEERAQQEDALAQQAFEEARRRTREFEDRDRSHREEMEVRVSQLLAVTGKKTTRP
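AlphaScreen binding: CBFb-His and RUNX1-biotin (30 nM each) preincubated 20 min, compound added for 15 min, then nickel and streptavidin beads for 90 min, all at room temperature. Disruption of the interaction by any mechanism counts as activity.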
KCNH2 3.1 block: inhibitors of human KCNH2 3.1 potassium channel isoform. U2OS KCNH2 3.1, thallium flux FluxOr; stronger effect = lower value. activity change, % (tested at about 1.8 µM). 0.95% of 340,000 active. AID 720553;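 active means maximum activity change below -70%; inconclusive means maximum activity change from -70% to -50%; inactive means maximum activity change above -50%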;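 further: thallium influx rate constant from kinetic fluorescence after stimulation buffer; on the % scale 0 is the no-effect control and ±100 the full control effect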
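Thallium flux read-out: FluxOr dye with Red40 quencher in HBSS/HEPES, 45 min at RT. Rate constants from kinetic reads were normalized to positive and negative DMSO controls. Cells: U2OS virally expressing the 3.1 isoform.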
MBNL1-CUG inh: inhibitors of human MBNL1 binding to CUG repeat RNA | AID 2675 | Potency, µM (doses to about 57.5 µM), without a hit: at the top dose activity change, negative = inhibition, hits mostly inhibitors | Q9NR56 | 0.036% of 280,000 active | TR-FRET MBNL1-His/biotin-(CUG)12 binding, 665/545 ratio; active means well fitted inhibition curve with a large enough effect in the signal ratio, with a control signal flat, not every such curve was filed as active; inconclusive means small, poorly fitted or top-dose-only effect, or effect the other way, or a change in a side signal; inactive means no such curve, though single readings can be large or run the other way; the % refers to the signal ratio; further: potency means the concentration at half of the fitted maximal effect; on the % scale 0 is the no-effect control and ±100 the full control effect
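Compound titration spanned 92 nM–58 uM against the MBNL1-His/biotin-(CUG)12 complex. After 60 min at room temperature with 5 nM streptavidin-XL665 and 0.055 ng/ul terbium anti-His, ratiometric 665/545 nm emission (Ex 340 nm) normalized to controls.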
Starred values were filed as active, the others as inactive; i = inactive; ? = inconclusive; · = no result given; [ ] = remark or other dose. Unless noted, the call rests on the fitted dose curve; in most records, active means well fitted curve in the direction sought with a large enough effect; inconclusive means small, poorly fitted or top-dose-only effect, or another doubt; inactive means no such curve, though single readings can be large; an effect the other way counts as inactive or inconclusive.

SMILES | PLK1 PBD inh | VDR inhibitor | hERG WT inh | CBFb RUNX1 block | KCNH2 3.1 block | MBNL1-CUG inh
c1ccc(Sc2ccccn2)cc1 | -7% | 7% | 12 | · | 2 | ·
Cc1ccc(C(=O)N/C(=C\c2cccs2)C(=O)NCCCn2ccnc2)cc1C | 2% | 5% | -75* | -14% | ? | 20%
O=C1C(c2ccccc2)=[N+]([O-])c2ccccc21 | 0.17µM* | 4µM* | -3 | · | 7 | ·
Cc1ccc(NC(=O)Nc2ccccc2)nc1 | -3% | 4% | -1 | · | -6 | ·
C=CCn1c(CNc2ccccc2)nnc1SCC(=O)N/N=C/c1ccc(O)cc1O | 27µM* | -23% | -5 | -16% | 9 | 2%
CC(=O)c1ccc(N2CCN(CC(=O)N(CC(C)C)c3c(N)n(CC(C)C)c(=O)[nH]c3=O)CC2)cc1 | 6% | -11% | -7 | 11% | -5 | -3%
Cn1c(-c2ccc(N)cc2)nc2ccccc21 | -8% | 2% | 1 | 6% | -6 | 0%
Cc1ccc(N2CC(C(=O)Nc3ccccc3C(=O)NC3CCCCC3)CC2=O)cc1C (centres undefined) | -9% | 13% | -8 | · | 3 | ·
Cc1ccc(C(=O)Nc2nc3n(n2)C(c2ccc(F)cc2)C=C(c2ccccc2)N3)cc1 (centres undefined) | · | 20% | · | · | · | ·
Cc1cccn2c(=O)c(/C=C(\C#N)C(=O)NC3CCS(=O)(=O)C3)c(N3CCC(C(N)=O)CC3)nc12 (centres undefined) | -4% | -13% | -3 | -2% | 4 | 50%
CC(=O)Nc1ccc(OCC(O)Cn2ccnc2)cc1 (centres undefined) | 2% | 10% | 7 | 0% | 9 | 9%
CSc1ccc(C2c3c(-c4ccccc4O)n[nH]c3C(=O)N2Cc2ccncc2)cc1 (centres undefined) | · | 18% | · | · | · | ·
COc1cccc(CNC(=O)C(=O)NCC(c2ccco2)S(=O)(=O)c2ccccc2)c1 (centres undefined) | · | 1% | · | · | · | ·
CC(=O)Nc1ccc(OCC(O)CN2CCN(c3cccc(Cl)c3)CC2)cc1 (centres undefined) | 1% | -3% | 9 | 0% | 0 | -4%
CCOc1ccc(/C=C/c2nc(C#N)c(N3CCCCCC3)o2)cc1 | · | -8% | · | · | · | ·
COC(=O)c1c(N2C(=O)CC(Sc3ccccc3C(=O)O)C2=O)sc2c1CCCC2 (centres undefined) | 24µM* | -4% | i | -17% | -3 | 4%
COc1ccc(N2CCN(C(=O)C3CCN(S(=O)(=O)c4cccs4)CC3)CC2)cc1 | 17µM* | ? | -5 | -1% | 11 | 7%
NS(=O)(=O)c1ccc(N2CCN(S(=O)(=O)Cc3ccccc3)CC2)nc1 | -10% | 5% | -5 | · | 16 | ·
COc1ccc(CN2CCN(CCSc3ccc(C)cc3)CC2)c(OC)c1OC | -3% | 10% | 52 | · | -77* | -9%
O=C(Nc1ccc(N2CCOCC2)c2nonc12)C1CCCC1 | 19µM* | -22% | -3 | -10% | 2 | ?
CCOC(=O)CCP(=O)(O)C(O)c1ccccc1 (centres undefined) | 24µM* | -6% | -16 | 2% | 33 | 0%
O=C(CSc1nncn1-c1ccccc1)Nc1ccc(N2CCOCC2)cc1 | 2.7µM* | ? | 2 | 4% | -1 | -8%
CSc1nc2c(=S)[nH]c(=S)[nH]c2s1 | 21µM* | · | · | · | · | ·
CC1=CC(=NOC(=O)c2cccc([N+](=O)[O-])c2)C=C(C)C1=O | 6.7µM* | ? | 11 | 6% | 6 | ?
COc1ccccc1CNCC(=O)Nc1ccc(N(C)C)cc1 | 27µM* | -28% | -2 | · | 0 | -3%
CCOCCCNC(=O)/C(C#N)=C/c1cc(Br)c(O)c(Br)c1 | 21µM* | -13% | 9 | 2% | -3 | 35%
Cc1onc(C(=O)Nc2sc3c(c2C#N)CCCC3)c1[N+](=O)[O-] | 27µM* | ? | -41 | -8% | -7 | ?
O=C(CC(Sc1ccc(Br)cc1)C(=O)O)c1ccc(F)cc1 (centres undefined) | ? | 13µM* | 1 | · | 14 | -11%
Cc1ccc(NC(=O)C(Cc2ccccc2)NS(=O)(=O)c2ccc3c(c2)CCC(=O)N3)cc1 (centres undefined) | · | -11% | · | · | · | ·
